Sm TGR block = S. mansoni TGR enzyme inhibition; AID 485364; Potency, µM (highest dose often 114 µM), inactives show top-dose activity change, negative = inhibition, hits mostly inhibitors; 360,000 compounds, 3% hits; purified TGR, DTNB reduction, TNB absorbance 405 nm; also: potency is read from the fitted curve at half-maximal effect; % is scaled to controls: 0 for no effect and ±100 for the full control effect; nearly all actives have a fitted effect of over 60% in size
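Kinetic colorimetric format: TGR-catalysed, NADPH-driven DTNB reduction monitored via TNB absorbance. Enzyme dispensed at 20 nM; compound exposure 15 min at room temperature before reaction start.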
NS1 inh = influenza NS1 inhibition | Potency, µM (top dose mostly 46.1 µM), inactives show at the top dose activity, positive = more growth | 270,000 compounds, 0.4% hits | AID 2326; calls by dose curve; also: potency is read from the fitted curve at half-maximal effect; actives are rising curves; nearly all actives have a fitted effect of over 50% in size
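Compounds were scored for reversing the slow growth caused by influenza A NS1 in S. cerevisiae, measured by optical density at 600 nm. Assay medium contained 2% galactose at pH 6.0; NS1-free yeast of the same strain were the positive control.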
Shiga inhibitor = Shiga toxin inhibition | Vero cells, Shiga toxin protein synthesis inhibition reporter | inhibition, % at 38.7 µM | 290,000 compounds, 9.2% hits; in the data active = inhibition mostly above about 28%, no sharp cut-off; inactive = mostly below about 43%; also: 0% is about no effect
Pf growth 96h = P. falciparum growth inhibition at 96 hours | 320,000 compounds, 6.9% hits | P. falciparum luciferase reporter growth, 96 h | Potency, µM (highest dose often 28.7 µM), inactives show top-dose activity change, negative = inhibition, most hits filed as inhibitors; also: potency is read from the fitted curve at half-maximal effect; % is scaled to controls: 0 for no effect and ±100 for the full control effect
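Delayed-death screen, second-generation endpoint: infected erythrocytes, 2% hematocrit, 0.05% parasitemia final; 96 hours at 37 C, 5% CO2; luciferase detection reagent; luminescence decrease equals reduced growth.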
Pf growth 48h = inhibits P. falciparum growth in the first generation, 48 h; P. falciparum luciferase growth in erythrocytes, 48 h; Potency, µM (doses to about 28.7 µM), without a hit: at the top dose activity change, negative = inhibition, hits mostly inhibitors; 310,000 compounds, 5.9% hits; AID 504832; also: potency is read from the fitted curve at half-maximal effect; % is scaled to controls: 0 for no effect and ±100 for the full control effect
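Cell-based growth assay: transgenic P. falciparum expressing firefly luciferase, cultured in red cells within RPMI 1640 containing 0.5% w/v Albumax, 24 mM bicarbonate and gentamycin. A drop in luciferase activity indicates inhibition.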
Cycloheximide cs = counter-screen for Shiga toxin inhibitors: cycloheximide protein synthesis inhibition; AID 2314; 300,000 compounds, 12% hits; cell reporter, cycloheximide protein synthesis inhibition counterscreen; max response, %; in the data active = max response mostly above about 13%, no sharp cut-off; inactive = mostly below about 14%; also: read at 38.3 µM for the half of the compounds with a filed dose; 0% is about no effect
Starred values were filed as active, the others as inactive; ? = inconclusive; nt = no result given; [ ] = dose if it differs, or a comment. A selection: hits, their analogues and other compounds. The true share with any hit is near 21%. Unless noted, calls follow the shape of the dose curve; as a rule, active = well fitted curve in the direction sought with a large enough effect; inconclusive = small, poorly fitted or top-dose-only effect, or another doubt; inactive = no such curve, though single readings can be large; an effect the other way counts as inactive or inconclusive.

SMILES	Sm TGR block	NS1 inh	Shiga inhibitor	Pf growth 96h	Pf growth 48h	Cycloheximide cs
O=C(NCc1ccco1)c1c(F)c(F)c(F)c(C(=O)NCc2ccco2)c1F	44.7µM*	7.4%	3.1	31.7%	27.3%	-3.5
C=CCn1c(=N)c(S(=O)(=O)c2ccc(C)c(C)c2)cc2c(=O)n3ccccc3nc21	-0.6%	4.0%	-5.4	?	-19.7%	-2.2
CSC1=N/C(=C/c2ccc(-n3cncn3)cc2)C(=O)N1	-5.5%	4.4%	-2.7	97.4%	29.9%	3.9
COc1ccc(/C=C(\NC(=O)c2ccccc2)C(=O)NC2CCCCC2)cc1	-5.9%	nt	nt	nt	nt	nt
COCCCNC(=O)Cn1c(=O)n(-c2ccc(C)c(C)c2)c(=O)c2c3c(sc21)CCCCC3	89.1µM*	nt	nt	nt	nt	nt
COc1ccc(-n2c(C)c3c(OC)cccc(=O)c3c2C)cc1	4.8%	-0.8%	5.0	10.4µM*	?	0.9
CC(=O)Nc1ccc(/C=C/c2nc(-c3ccccc3O)n[nH]2)cc1	16.5%	7.1%	56.9*	50.0%	7.6%	47.8*
CC(C)CNC(=S)NC1CC2CCCC(C1)N2Cc1ccco1 (stereo unspecified)	-6.1%	0.6%	-18.2	11.7µM*	-16.5%	-2.5
CC1CCCCN1C(=O)CCNC(=O)Cn1cnc2ccccc2c1=O (stereo unspecified)	86.0%	-9.8%	-11.2	?	7.2%	-3.2
COc1ccc(-c2cc(C(=O)NCc3cccs3)no2)cc1OC	nt	-19.9%	nt	nt	nt	nt
CC(C)=C1C2CCC1C(C(=O)Nc1cc(C)cc(C)c1)C2C(=O)O (stereo unspecified)	nt	-0.7%	-14.4	7.6%	-9.9%	-0.2
C=CCNC(=O)CN(Cc1ccccc1)S(=O)(=O)c1ccccc1	5.5%	11.2%	-11.6	?	-25.4%	-1.9
O=C(CCCn1c(SCC(=O)Nc2ccccc2C(F)(F)F)nc2ccccc2c1=O)NCC1CCCO1 (stereo unspecified)	?	-7.2%	-15.5	?	-5.3%	-0.6
COc1cc(C(=O)O[C@@H]2CC3CC[C@]2(C)C3(C)C)ccc1O	nt	nt	29.1*	nt	nt	23.2
CC(C)(C)OC(=O)NCCCC[C@H](NC(=O)c1nc[nH]c1C(=O)NC(c1ccccc1)c1ccccc1)C(=O)OC(C)(C)C	10.5%	?	-4.5	2.08µM*	3.7µM*	2.8
Cc1ccc2c(c1N)C(=O)c1ccccc1C2=O	-11.0%	nt	nt	158.5%	80.3%	nt
Cc1ccc(S(=O)(=O)C2(C(=O)Nc3ccc(C)c(Cl)c3)CC2)cc1	2.0%	nt	nt	nt	nt	nt
Oc1ccccc1-c1csc(-c2ccccc2)n1	-5.3%	nt	158.5*	-9.7%	443.1%	75.0*
CN(C)Cc1cc(O)c(O)c(CN(C)C)c1	nt	1.1%	nt	nt	nt	nt
COc1ccccc1CNC(=O)Cn1cc2c(n1)-c1c(oc(C(=O)N3CCOCC3)c1C)CC2	-3.7%	nt	nt	nt	nt	nt
O=[N+]([O-])c1ccc(OCc2cnc(Cl)s2)c([N+](=O)[O-])c1	nt	-1.0%	37.6	-0.1%	?	19.6*
CCCCCCCOC1(c2ccccc2)OC(=O)c2ccccc21 (stereo unspecified)	-6.0%	12.9%	18.0	6.57µM*	?	-2.8
COc1ccccc1-n1c(C)c2c(OC)cccc(=O)c2c1C	-13.8%	?	8.8	154.4%	4.15µM*	11.5
Cc1ccc(-c2ccc(CO)o2)cc1N	-1.9%	nt	54.8*	-43.0%[5.75 µM]	62.4%	25.5*
Cc1cccc(C(=O)Oc2ccc(/C=N/NC(=O)c3ccc(O)cc3)cc2)c1	6.1%	-12.4%	29.2	16.1%	?	24.7*
SMILES	Sm TGR block	NS1 inh	Shiga inhibitor	Pf growth 96h	Pf growth 48h	Cycloheximide cs
CCc1ccc(NC(=O)Cn2cc([N+](=O)[O-])nc2C)cc1	-22.3%	14.3%	-6.9	?	6.7%	1.6
CCCc1ccc(-c2ccc(/C=C/C(=O)O)cc2)nc1	-19.7%	-30.7%	60.7*	?	81.9%	33.0
O=C(Nc1ccc(N2CCCCC2)cc1)c1cncc(Br)c1	9.7%	-9.8%	141.4*	nt	173.4%	28.1
Cc1cccc(NC(=O)c2ccco2)c1C	-20.6%	5.7%	4.6	10.4µM*	4.0%	-2.8
CN(C)S(=O)(=O)Oc1cc(Cl)ccc1C(=O)Nc1ccc(F)cc1F	0.0%	nt	41.6	?	?	34.9*
CCOc1ccc(C(=O)NCc2nc3cccnc3n2Cc2cccc(OC)c2)cc1	16.3%	nt	nt	nt	nt	nt
COCCN1CC(CNC(=O)c2cc(COc3ccccc3SC)on2)CC1=O (stereo unspecified)	-22.5%	-6.2%	20.1	89.6%	-12.9%	12.3*
CCCSC1=N/C(=C\C=C\c2ccco2)C(=O)S1	31.6µM*	-80.5%	0.6	15.0%	2.0%	15.5
CCCNC(=O)c1cccc(Br)c1	6.9%	nt	-3.2	?	20.4%	-3.5
COc1cc(C2CC(=O)c3c([nH]c(C(=O)OC4CCCCC4)c3C)C2)cc(OC)c1OC (stereo unspecified)	7.6%	nt	nt	nt	nt	nt
O=C(Nc1nc2c(F)c(F)c(F)cc2s1)c1ccco1	4.8%	-16.3%	103.0*	67.1%	62.1%	29.4*
COc1ccc(N(CC(=O)Nc2cccc(C)c2C)S(=O)(=O)c2c(C)n[nH]c2C)cc1	26.9%	-9.3%	-16.5	-24.3%	?	-1.7
CC(=O)Nc1ccc(S(=O)(=O)NC2(C(F)(F)F)C(=O)Nc3c2c(=O)[nH]c(=O)n3-c2ccc(C)cc2)cc1 (stereo unspecified)	-3.0%	nt	nt	nt	nt	nt
Cc1nc2ccc(N=NC3=C(O)CCCC3=O)cc2s1	-33.3%	-14.5%	72.2*	27.4%	15.1%	49.8*
Cc1ccc(S(=O)(=O)N2CCCCC2)cc1C(=O)Nc1cccnc1	-5.1%	3.2%	-4.3	9.6%	11.5%	-0.6
CNC(=S)SCCOc1ccccc1C	-3.9%	-2.3%	16.7	?	13.3%	9.9
CCOC(=O)C1(CCOc2ccccc2)CCN(Cc2ccncc2)CC1	28.2µM*	-0.9%	-9.0	?	?	-6.1
O=C(Nc1ccc(Br)cc1F)C(NS(=O)(=O)c1cccc2nsnc12)c1ccccc1 (stereo unspecified)	-5.4%	nt	nt	nt	nt	nt
